Compound activity: PubChem, several laboratories
Sampled rows, rich in hits. Any-hit rate of the full collection: about 4%.
GDH-TPI counter-1 – GDH-TPI coupling enzyme inhibitors, primary screen, artefact control for M. tuberculosis FBA inhibitor project, biochemical, absorbance, full deck; AID 588335, 2011; GDH-TPI coupled enzyme counterscreen, NADH absorbance; 1.2% of 360,000 active; inhibition, % at 4.8 µM; in the data active = inhibition above about 30%;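 note: 0% = DMSO wells and 100% = wells lacking the enzyme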
Mtb UGM inh – M. tuberculosis UGM enzyme inhibitors, primary screen, biochemical, fluorescence polarization, single point | inhibition, % at 10 µM | purified UGM, fluorescence polarization probe displacement | AID 504406, 2011 | 0.06% of 320,000 active; in the data active = inhibition above about 10%, passing the limit was not always enough
RecA splice inh – Mtb RecA intein splicing inhibitors, primary screen, biochemical, fluorescence, HTS | Protein RecA (Mycobacterium tuberculosis (strain ATCC 25618 / H37Rv)), P9WHJ3 | cell-free RecA intein splicing | inhibition, % (test concentration not listed) | 0.75% of 290,000 active | AID 2221, 2009; in the data active = inhibition above about 30%;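 note: 0% = vehicle wells and 100% = reference inhibitor control wells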
Mtb betalactam – beta-lactam sensitization of Mtb H37Rv, H37Rv | M. tuberculosis H37Rv growth with meropenem, percent inhibition | inhibition, % at 25 µM | 0.27% of 330,000 active; call rule not given here;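 note: growth measured after seven days incubation then overnight dye step; 0% = bacteria only wells and 100% = bacteria with antibiotic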
Rv3671c inh – Rv3671c serine protease inhibitors, primary screen, biochemical, fluorescence polarization, M. tuberculosis H37Rv; inhibition, % at 5.96 µM; P9WHR9; AID 2606, 2010; 0.048% of 320,000 active; in the data active = inhibition above about 38%;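 note: extracellular domain of Rv3671c used as enzyme; 0% = enzyme with DMSO and 100% = no enzyme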
Mtb FBA inh – Mtb FBA enzyme inhibitors, primary screen, biochemical, fluorescence, strain H37Rv; purified M. tuberculosis FBA, fluorescence read-out; Fructose-bisphosphate aldolase (Mycobacterium tuberculosis (strain ATCC 25618 / H37Rv)), …; inhibition, % at 1 µM; 2.3% of 360,000 active;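 note: 0% = vehicle and 100% = reference inhibitor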
Mtb FBA inh conf – M. tuberculosis aldolase blockers, biochemical, fluorescence, strain H37Rv, confirmation. shares compounds with Mtb FBA inh. purified M. tuberculosis FBA, fluorescence read-out. inhibition, % at 1 µM. 78% of 5,600 active. AID 651616, 2012;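 note: 0% = vehicle wells and 100% = reference inhibitor wells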
GDH-TPI counter-2 – GDH-TPI coupling enzyme inhibitors, artefact control for M. tuberculosis FBA inhibitor project, biochemical, fluorescence, high throughput; GDH-TPI coupled enzyme counterscreen; shares compounds with Mtb FBA inh; 81% of 5,600 active; AID 652141, 2013; inhibition, % at 1 µM; in the data active = inhibition above about 10%
* hit, by the source's call; ? = inconclusive; / = no result shown; + = active, no number. Cut-off read from the data, not from the text of the source, unless noted: active = inhibition above about 27%; inactive = the rest.

SMILES | GDH-TPI counter-1 | Mtb UGM inh | RecA splice inh | Mtb betalactam | Rv3671c inh | Mtb FBA inh | Mtb FBA inh conf | GDH-TPI counter-2
O=C(O)CCC(=O)Nc1nc2nccc(-c3ccccc3)n2n1 | 12 | 0 | 0 | -4 | -2 | 45* | + | 181*
CC(C)c1ccc(NC(=O)C2Cc3c(-c4ccc5c(c4)OCO5)ccnc3O2)cc1 (stereo not drawn) | 9 | / | / | / | / | 20 | / | /
C/C=C(\C)C(=O)O[C@@H]([C@H](O)c1cc2ccc(=O)oc2cc1OC)C(C)(C)O | 18 | 2 | / | -8 | -1 | 38* | 42* | 23*
CCCN(CCC)CCNC(=O)c1cc2c(=O)n(CC)c3ccccc3c2s1 | 22 | 0 | -4 | 5 | -1 | 28* | 63* | 55*
COc1cc(C=NNC(=O)Cn2nc(C)cc2C)ccc1OC(=O)C1CC1 | 7 | 1 | / | 17 | 2 | -1 | / | /
COCc1c(Br)c(C)[nH]c(=O)c1C#N | 18 | -2 | 1 | 11 | 2 | 32* | 71* | 50*
CC(=O)Nc1ccc2c(c1)nc(CCNC(=O)c1ccco1)n2C | -2 | 0 | 1 | -14 | 3 | -3 | / | /
O=C(O)COc1ccc(/C=N/n2c(COc3ccccc3)nc3ccccc3c2=O)cc1 | -1 | 2 | -5 | 6 | 1 | -2 | / | /
COCCNC(=O)c1ccc(-c2ccc(OC)cc2C)c2ccoc12 | -8 | / | / | / | / | 95* | 55* | 44*
O=C1NC(c2ccc(-c3ccccc3[N+](=O)[O-])o2)C(C(=O)c2ccccc2)C(O)(C(F)(F)F)N1 (stereo not drawn) | 18 | 1 | 2 | 8 | -15 | 0 | / | /
CC(C)c1ccc(-n2nc3ccc(N)cc3n2)cc1 | 3 | 1 | -4 | -5 | 1 | 71* | 101* | 67*
Cc1cccc2[nH]c3c(N4CCC5(CC4)OCCO5)ncnc3c12 | 31* | 1 | -1 | -4 | 4 | 41* | 68* | 52*
CCCCn1c(N)c(N(CCOC)C(=O)c2cc(S(=O)(=O)N3CCCCC3)ccc2C)c(=O)[nH]c1=O | 5 | -2 | 10 | -6 | -4 | 2 | / | /
COc1ccccc1C1=NC(c2ccccc2)CN1c1ccccc1 (stereo not drawn) | 2 | 1 | -10 | 0 | 4 | 102* | 89* | 63*
CCCCSc1nc2sc3c(c2c(=O)n1-c1ccccc1)CCN(C)C3 | 21 | 1 | -1 | ? | -2 | 4 | / | /
COc1ccc(OC)c(/C=N/NC(=O)CNC(=O)c2ccc(S(=O)(=O)N3CCCC3)cc2)c1 | 3 | 2 | 1 | -4 | -17 | 36* | 165* | 121*
CCOc1cc(C)c(Cl)cc1S(=O)(=O)n1ccnc1 | 6 | -1 | 1 | -4 | 0 | 3 | / | /
Cc1ccc2[nH]c(=O)c3cc(C(=O)NC(C)C)sc3c2c1 | 19 | -2 | -3 | 8 | -20 | 74* | 85* | 68*
Nc1nc(OCc2ccccc2)c2[nH]cnc2n1 | -15 | 1 | 11 | 8 | -2 | 1 | / | /
Nc1ccc2nc(-c3ccccc3)c(-c3ccccc3)nc2c1 | 7 | -1 | -207 | 5 | 3 | 2 | / | /
CC1CCN(CC(CS(=O)(=O)c2ccc([N+](=O)[O-])cc2)N2CCC(C)CC2)CC1 (stereo not drawn) | 10 | 3 | 1 | / | 2 | 55* | 74* | 60*
O=C(CCn1nc(-c2ccc(Cl)cc2)c2ccccc2c1=O)NN1CCOCC1 | 7 | -1 | 3 | 8 | 1 | 0 | / | /
O=NN(C(=O)NC1CCC(C(=O)O)CC1)C1CCC(C(=O)O)CC1 (stereo not drawn) | / | / | / | / | / | 4 | / | /
N=c1c(C(=O)NCC2CCCO2)cc2c(=O)n3ccccc3nc2n1Cc1ccco1 (stereo not drawn) | 10 | 8 | / | 1 | 7 | 28* | + | 192*
